This is one part of a sample in which hits are shown more often than they occur.
ALOX12 inh: inhibitors of human 12S-lipoxygenase ALOX12 | P18054 | Potency, µM (top dose mostly 108 µM), for inactives: top-dose activity change, negative = inhibition, actives largely listed as inhibitors | actives 1.1% (n = 580,000) | AID 1671190 | purified 12hLO, xylenol orange hydroperoxide absorbance; also: potency is read from the fitted curve at half-maximal effect
Target sequence (P18054 whole entry, looked up): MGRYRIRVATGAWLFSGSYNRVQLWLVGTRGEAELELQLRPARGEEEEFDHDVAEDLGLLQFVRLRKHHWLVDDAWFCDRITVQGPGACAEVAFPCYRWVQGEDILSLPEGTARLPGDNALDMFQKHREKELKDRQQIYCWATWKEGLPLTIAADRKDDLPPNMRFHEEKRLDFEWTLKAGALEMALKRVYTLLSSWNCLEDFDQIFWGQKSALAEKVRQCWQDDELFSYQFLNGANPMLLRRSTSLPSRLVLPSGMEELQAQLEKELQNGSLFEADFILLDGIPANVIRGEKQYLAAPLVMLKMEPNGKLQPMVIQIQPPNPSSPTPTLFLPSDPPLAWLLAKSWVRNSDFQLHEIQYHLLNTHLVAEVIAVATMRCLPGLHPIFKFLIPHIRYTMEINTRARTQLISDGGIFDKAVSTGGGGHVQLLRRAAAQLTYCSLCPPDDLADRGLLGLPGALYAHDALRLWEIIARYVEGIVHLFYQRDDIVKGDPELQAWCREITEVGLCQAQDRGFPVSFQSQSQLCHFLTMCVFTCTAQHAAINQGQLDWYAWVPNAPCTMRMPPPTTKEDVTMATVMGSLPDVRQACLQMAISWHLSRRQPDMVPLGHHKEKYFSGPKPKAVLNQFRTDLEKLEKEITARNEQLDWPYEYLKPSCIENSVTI
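Purified human 12hLO at 150 nM in 25 mM Hepes, 0.01% Triton X-100, pH 7.0, preincubated 15 min at room temperature with compound. Reaction started with 40 uM arachidonic acid, 30 min at room temperature. Hydroperoxide measured by Fe-xylenol orange, 573/405 nm absorbance ratio.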
HT1080 IDH1KD tx: kills HT-1080 cells with IDH1 knockdown; Potency, µM (top dose mostly 46.1 µM), for inactives: top-dose activity, negative = toxicity, most hits filed as cytotoxic; actives 2% (n = 360,000); HT-1080 IDH1 knockdown viability, ATP luminescence, 48 h;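 also: potency is read from the fitted curve at half-maximal effect; 0% = DMSO wells and -100% = cell-free medium wells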
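Assay cells: HT-1080 with IDH1 knockdown, 750 per well, RPMI/5% FBS. Exposure: 48 h at 37 °C following 2 h pre-incubation. Read: CellTiter-Glo luminescence; fitted concentration-response, curve class assigned.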
DT40 TDP1 no CPT: qHTS for Inhibitors of human tyrosyl-DNA phosphodiesterase 1 (TDP1): qHTS in cells in absence of CPT; actives 15% (n = 420,000); DT40 Tdp1-/- hTDP1 cells, no CPT, ATP luminescence, 48 h; Potency, µM (series often up to 46.2 µM), without a hit: at the highest dose activity change, negative = growth inhibition, hits mostly inhibitors; also: potency is read from the fitted curve at half-maximal effect; nearly all actives have a fitted effect of over 55% in size
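Camptothecin absent (DMSO only). Human TDP1-complemented DT40 knockout cells, 400 cells/well, 37 °C for minimum 48 hr; ATP measured via CellTiter-Glo, 30 min dark incubation, luminescence.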
IL-1B inflam inh: inhibitors of inflammasome signaling (IL-1 beta secretion) | THP-1 LPS/ATP IL-1B secretion, AlphaLISA, 16 h; stronger effect = lower value | activity change, % at 57.5 µM | actives 4.7% (n = 360,000) | AID 743279; in the data active = activity change below about -50%; inconclusive = mostly about -30% to -49%
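THP-1 cells pretreated 1 hr with compounds (up to 57.5 uM final), then stimulated with LPS (250 ng/mL final) plus ATP (1.25 mM final); secreted IL-1B measured by AlphaLISA after 16 hr, decreased signal indicating inhibition.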
TDP1 cell CPT: growth inhibition of DT40 Tdp1-/-;hTDP1 cells with camptothecin (screen for TDP1 inhibitors); actives 12% (n = 420,000); chicken DT40 Tdp1-/-;hTDP1 cells + 20 nM CPT, ATP luminescence, 48 h; AID 686979; Potency, µM (doses to about 46.2 µM), for the others: top-dose activity change, negative = growth inhibition, usual class: inhibitors; also: potency is read from the fitted curve at half-maximal effect; nearly all actives have a fitted effect of over 55% in size
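Chicken DT40 Tdp1-/- cells stably complemented with human TDP1 were seeded at 400 cells/well in medium containing 20 nM camptothecin, exposed to pin-transferred compounds, and grown at 37 °C for at least 48 hr. Viability was read as ATP luminescence.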
HT1080-NT tox: kills 2HG-producing HT-1080-NT fibrosarcoma cells | HT-1080-NT fibrosarcoma viability, CellTiter-Glo ATP luminescence, 48 h | Potency, µM (series often up to 46.1 µM), for inactives: at the top dose activity, negative = less viability, actives largely listed as cytotoxic | actives 1.6% (n = 360,000) | AID 686970;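 also: NT is the 2HG producing partner of a matched IDH1 knockdown line; potency is read from the fitted curve at half-maximal effect; 0% = DMSO-treated cells and -100% = media-only wells without cells; nearly all actives have a fitted effect of over 55% in size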
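Toxicity toward the 2HG-producing NT line was scored as %Activity, normalised to DMSO and no-cell wells, from CellTiter-Glo luminescence after 48 hours' treatment.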
Numbers without * were called inactive; ? = inconclusive; . = no result given; [ ] = another dose, or the depositor's remark. Unless noted, calls follow the shape of the dose curve; as a rule, active = well fitted curve in the direction sought with a large enough effect; inconclusive = small, poorly fitted or top-dose-only effect, or another doubt; inactive = no such curve, though single readings can be large; an effect the other way counts as inactive or inconclusive. Unless noted, % is scaled to controls: 0 for no effect and ±100 for the full control effect.

SMILES	ALOX12 inh	HT1080 IDH1KD tx	DT40 TDP1 no CPT	IL-1B inflam inh	TDP1 cell CPT	HT1080-NT tox
c1ccc(CNc2ncnc3c2cnn3Cc2ccccc2)cc1	25.7%	7.94µM*	13µM*	-16.8	13µM*	7.94µM*
CCCOc1ccc(C(=O)NCC(c2cccs2)N(C)C)cc1OC (stereo unspecified)	-19.7%	-3.4%	-11.1%	-1.0	?	3.2%
CCCN(CC(=O)Nc1ccccc1C)C(=O)CSc1ccccc1C	1.5%	1.4%	-9.1%	-12.7	-3.4%	-0.5%
COc1cc2c(cc1OC)CN(C(=O)CCCN1C(=O)c3ccccc3C1=O)CC2	9.4%	-7.3%	-17.3%	44.9	-11.4%	4.7%
O=C(c1cc(=O)c2ccccc2o1)N1CCC(Cc2ccccc2)CC1	-25.3%	.	.	.	.	.
Cc1ccc(C(=O)C2CCN(CC(=O)N3CCN(c4ccc(F)cc4)CC3)CC2)cc1	-10.0%	-22.0%	18.4µM*	-55.5*	?	-18.7%
COc1ccccc1CNC(=O)C1CCCN(S(=O)(=O)c2ccc3c(c2)C(C)(C)C(=O)N3C)C1 (stereo unspecified)	-4.3%	-8.8%	14.6µM*	3.7	?	0.0%
O=C(OCC(=O)N1CCCCC1)c1cc(S(=O)(=O)N2CCOCC2)c(Cl)cc1Cl	9.6%	3.1%	0.3%	-59.4*	4.0%	-0.8%
CC(C)(C)c1ccc(N/N=C(\C#N)S(=O)(=O)C(C)(C)C)cc1	-15.9%	?	?	?	4.61µM*	23.1µM*
O=C(N/N=C/c1cc(Br)c(Br)o1)c1cccnc1	-8.7%	?	18.4µM*	6.1	16.4µM*	?
FC(F)(F)c1cc(CCN2CCNC[C@H]2Cc2cccc3ccccc23)cc(C(F)(F)F)c1	?	?	8.2µM*	-104.9*	8.2µM*	-26.5%
O=C(O)Cc1sc(-c2cccnc2)nc1-c1ccc(Br)cc1	35.5µM*	-1.8%	-23.8%	10.0	-6.2%	-16.0%
COc1ccccc1NS(=O)(=O)c1cc(NC(=O)C2CCCC2)ccc1N1CCOCC1	-28.1%	-5.4%	?	-24.5	14.6µM*	-3.7%
COc1ccccc1C(CNc1nc(C(F)(F)F)nc2ccccc12)N(C)C (stereo unspecified)	-4.9%	-5.4%	20.6µM*	-15.2	?	-10.7%
Oc1ccc([C@@H]2CNCCc3c2cc(O)c(O)c3Cl)cc1	?	.	29.9µM*	.	?	.
COc1ccc(NC(=O)C2Cc3c(-c4ccc(NC(C)=O)cc4)ccnc3O2)cc1 (stereo unspecified)	14.7%	-21.7%	16.4µM*	-25.2	?	-12.8%
CN(Cc1ccccc1)c1nc2c(c(=O)n(C)c(=O)n2C)n1CCSc1nc2ccccc2o1	-1.6%	.	.	.	.	.
COc1ccc(-c2cc(-c3nnc(COC(=O)c4ccc(O)cc4)o3)c3ccccc3n2)cc1OC	9.3%	?	10.3µM*	?	?	?
O=C(NCc1ccc2c(c1)OCO2)C1(S(=O)(=O)c2ccccc2)CC1	-11.4%	1.1%	-10.8%	15.4	-9.1%	-1.0%
CCN(CC)CCNC(=O)c1ccc(Cn2c(=O)c3cccn3c3cccnc32)cc1	-17.4%	.	-6.7%	.	6.0%	.
Cc1ccc(C2CC(c3cccs3)=NN2C(=O)CSC2=NCCS2)cc1 (stereo unspecified)	-56.7%	-2.4%	?	.	?	-16.1%
CCCCCCC(=O)Nc1ccc(C(=O)N/N=C/c2cccnc2)cc1	8.1%	8.2µM*	-5.2%	7.7	-13.1%	23.1µM*
Cc1ccc(Nc2nc(N)nc(CN3CCc4ccccc4C3)n2)cc1	7.0%	-6.6%	?	?	18.4µM*	-17.3%
CCn1c(NCc2ccc(OC)c(OC)c2)nc2ccccc21	-4.6%	.	9.2µM*	.	?	.
Cc1cccc(C(=O)Nc2cc(-c3nc4cccnc4s3)ccc2C)c1	9.0%	.	?	.	?	.
CC(C)(C)c1ccc(COC(=O)C2=COCCO2)cc1	18.1%	.	.	.	.	.
Cc1cc(=O)[nH]c2nnc(SCc3ccc(Cl)c(Cl)c3)n12	?	.	-3.1%	.	-13.3%	.
